In PubChem BioAssay AID1963576 (National Center for Advancing Translational Sciences (NCATS), 2024):
The campaign covered roughly 46,000 compounds. About 60 (0.1%) were called active. Inconclusive results (about 3%) are left out. The sample holds actives, similar compounds and a random draw of the others, so the mix is not that of the screen. Unmarked numbers belong to inactive results. Calls follow the shape of the dose curve; as a rule, active = well fitted inhibition curve with a large enough effect; inconclusive = small, poorly fitted or top-dose-only effect; inactive = no such curve, though single readings can be large or run the other way.

Experiment: Primary qHTS assay for Inhibitors of ovarian cancer metastasis using an organotypic tumor microenvironment (TME) model. Also: nearly all actives have a fitted effect of over 65% in size.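 As to Potency: count of GFP cancer cells still attached after washing and fixation.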
Settings: SKOV3ip1-GFP adhesion/invasion on 3D omental model, fluorescence; series mostly up to 45.8 µM; activity change, negative = inhibition: at the top concentration
Description: PI: Ernst Lengyel MD., Ph.D. Department of Obstetrics and Gynecology, Section of Gynecologic Oncology University of Chicago Medicine, Chicago, Illinois. The tumor microenvironment (TME) is a key determinant of metastatic efficiency. We performed a quantitative high-throughput screen (qHTS) of diverse medicinal chemistry tractable scaffolds (44,420 compounds) and pharmacologically active small molecules (386 compounds) using a layered organotypic, robust assay representing the ovarian cancer metastatic TME. This 3D model contains primary human mesothelial cells, fibroblasts, and extracellular matrix, to which fluorescently labeled ovarian cancer cells are added. Initially, 100 compounds inhibiting ovarian cancer adhesion/invasion to the 3D model in a dose-dependent manner were identified. Of those, eight compounds were confirmed active in five high-grade serous ovarian cancer cell lines and were further validated in secondary in vitro and in vivo biological assays. […] Specifically, NCGC00117362 and PP-121 inhibited ovarian cancer adhesion, invasion, and proliferation, whereas milciclib inhibited ovarian cancer invasion and proliferation. […] To evaluate the clinical potential of NCGC00117362, structure - activity relationship studies were performed. […] The three compounds identified have promise as therapeutics for prevention and treatment of ovarian cancer metastasis.
PROTOCOL TABLE (as described by Inglese J, Shamu CE and Guy RK. 2007) SEQUENCE No. (e.g., 1, 2, 3, etc.); […] (e.g., Cells, Incubation, Reagent, etc.); VALUE; DESCRIPTION. 1; Cells; 4 uL; primary human omental fibroblast, black, clear bottom, low base, 1536-well Aurora assay plate. 2; Incubation; 48 hr; 37C. 3; Cells; 3 uL; 1,200 SKOV3ip1-GFP cells. 4; Compounds; 23nL; acoustic dispenser. 5; Incubation; 2 hr; room temperature. 6; Incubation; 16 hr; 37C. 7; Wash; 5 uL; 1x PBS. 8; Fixing; 5 uL; 4% paraformaldehyde (PFA). 9; Incubation; 15 min; room temperature 10; Wash, 5 uL; 1x PBS. 11; Detection; Fluorescence, excitation filter 488 nm, emission filter 509 nm. NOTES (numbers refer to Sequence numbers above) 1. For the 1,536-well format, 40 primary human omental fibroblasts and 400 mesothelial cells were seeded with 0.02 µg fibronectin and 0.02 µg collagen type I in 4 µL of growth media (2.3 mm2; Supplementary Fig. S1A). 2. Assay plates were incubated for 48 hours at 37 C. 3. After incubation, 1,200 SKOV3ip1-GFP were seeded in 3 µL of serum-free media (growth media minus FBS) on top of primary human omental cells. 4. Compounds or controls were added to each well immediately after the addition of the cancer cells. Compounds were screened in four doses (0.36-46 µmol/L), and the plates contained the positive control (Tomatine) in eight doses (0.035-75 µmol/L) and DMSO (equal volume controls) 5 - 6. The plates were incubated at room temperature for 2 hours and then at 37 degrees C for 16 hours. 7 - 10. Following incubation, the media were aspirated and each well washed with PBS (5 µL) and then fixed with 4% paraformaldehyde (PFA; 5 µL). After 15 minutes, the PFA solution was aspirated, PBS (5 µL) was added. 11. The number of GFP-labeled cells analyzed using a fluorescent cytometer TTP LabTech Acumen eX3 using 488 nm excitation filter and 509 nm emission filter. Data was normalized to the DMSO treated for negative and Tomatine treated wells for positive control. REFERENCES: Inglese J, Shamu CE and Guy RK, Reporting data from high throughput screening of small molecule libraries, Nature Chemical Biology, 2007, 3(8): 438-441. doi.org/10.1038/nchembio0807-438. Yasgar A, Shinn P, Jadhav A, Auld DS, Michael S, Zheng W, Austin CP, Inglese J and Simeonov A, Compound Management for Quantitative High-Throughput Screening. J. Assoc. Lab. Auto., 2008, 13: 79-89. doi: 10.1016/j.jala.2007.12.004.
Potency is read from the fitted curve at half-maximal effect.

| Structure (SMILES) | outcome | activity change, negative = inhibition | Potency |
| --- | --- | --- | --- |
| Cc1cccc(NC(=O)c2nnn(CC(=O)Nc3ccc(C(C)C)cc3)c2N)c1C | inactive |  |  |
| Cc1ccc(C(=O)Nc2cc3c(cc2N2CCCC2)n(C)c(=O)c(=O)n3C)cc1 |  | 6.74% |  |
| COc1ccc(Cn2cc(C(=O)c3ccc(C)cc3)c(=O)c3cc(OC)c(OC)cc32)cc1 |  | -5.32% |  |
| Cc1ccc2c(=O)c(C(=O)c3ccc(F)cc3)cn(CC(=O)NC3CCCCC3)c2n1 |  | 6.33% |  |
| O=C(CSCc1cnn(-c2ccccc2)c1-n1cccc1)NCc1ccccc1Br |  | 0.114% |  |
| COc1cccc(Nc2nc3ccccc3c3nncn23)c1 | inactive |  |  |
| CSc1ccc(NC(=O)Cn2nnnc2-c2ccccc2F)cc1 |  | -8.04% |  |
| Cc1ccccc1CNC(=O)c1ccc(NC(=O)N2CCCCc3ccccc32)cc1 |  | -3.35% |  |
| CCCCS(=O)(=O)c1oc(-c2cccs2)nc1S(=O)(=O)c1ccccc1 |  |  | 2.51 µM (active) |
| O=[N+]([O-])c1cc(-c2nc(-c3ccccc3)no2)ccc1NCc1ccco1 |  | 6.86% |  |
| Cc1nnc(SCC(=O)NCc2ccccc2Cl)c2nn(-c3ccccc3)c(C)c12 | inactive |  |  |
| CCOc1cc(C2C(C(=O)OC)=C(C)NC3=C2C(=O)c2ccccc23)ccc1O (configuration not stated) |  | -5.14% |  |
| COc1ccc(CCNCc2c(C(=O)O)c(C)n(Cc3cccc(C)c3)c2C)cc1OC |  | -2.02% |  |
| CCC(=O)N1CCc2cc(Br)cc(S(=O)(=O)Nc3ccc(C)cc3C)c21 | inactive |  |  |
| CC(=O)c1ccc(N2CCN(c3nc4c(S(=O)(=O)c5ccccc5)nnn4c4ccc(Cl)cc34)CC2)cc1 | inactive |  |  |
| CNc1ccc(-c2nc(-c3ccco3)no2)cc1[N+](=O)[O-] |  | -0.24% |  |
| CCOc1ccc(-c2nonc2NC(=O)c2oc3ccc(C)cc3c2C)cc1OCC |  | -20.8% |  |
| COc1ccc2c(CNCCc3ccccc3C)c(C(=O)O)n(Cc3ccccc3C)c2c1 |  | 1.4% |  |
| Cc1cccc(N(C)C(=O)c2cc(S(=O)(=O)N3CCCCC3)c[nH]2)c1 | inactive |  |  |

| Structure (SMILES) | outcome | activity change, negative = inhibition | Potency |
| --- | --- | --- | --- |
| COc1ccccc1CNC(=O)CS(=O)(=O)c1cccc2nsnc12 |  | -9.2% |  |
| O=C(CSc1cn(CC(=O)N2CCOCC2)c2ccccc12)Nc1ccccc1 |  | 0.574% |  |
| CC1=C(c2ccc(F)cc2)S(=O)(=O)N=C1N1CCC(C(=O)NCCc2ccccc2C)CC1 |  | -4.77% |  |
| Cc1ccc(C)c(Nc2nnc(-c3ccc(C)c(S(=O)(=O)N4CCCCC4)c3)c3ccccc23)c1 |  | -1.28% |  |
| CN1CCN(c2oc(-c3ccc(COc4ccc(Cl)cc4)o3)nc2C#N)CC1 |  | 3.31% |  |
| Cc1c(NC(=O)c2cc(=O)c3ccccc3o2)c(=O)n(-c2ccccc2)n1C |  | 0.58% |  |
| Cc1cc(C)c2oc(C(=O)Nc3c(C(=O)Nc4ccccc4)oc4ccccc34)cc(=O)c2c1 |  | -0.148% |  |
| CCc1ccccc1NC(=O)c1cnn(-c2ccc(F)cc2)c1C1CCNCC1 |  | 1.55% |  |
| CCN(CC)CCNC(=O)c1c(C)[nH]c(C=C2C(=O)Nc3ccc(F)cc32)c1C |  | -23.8% [at 92.2 µM] |  |
| CCCCN(C)S(=O)(=O)c1ccc(C(=O)Nc2sc3c(c2C(N)=O)CC(C)(C)NC3(C)C)cc1 |  | -2.75% |  |
| COc1cccc(C(=O)NC2=NC(c3ccc(N(C)C)cc3)CC(=O)N2)c1 (configuration not stated) |  | 3.44% |  |
| Cc1ccc(Cn2c(CNC(=O)Cc3cccc(C)c3)nc3cccnc32)cc1 | inactive |  |  |
| COc1ccc(C(=O)Nc2ccc3nc(N4CCCCC4)cc(C)c3c2)cc1OC | inactive |  |  |
| Cc1ccc(CNS(=O)(=O)c2ccc(C(=O)N(C)C)s2)cc1 | inactive |  |  |
| CCCCNC(=O)C1CCCN(c2nnc(C)c3c(C)n(-c4ccc(Cl)cc4)nc23)C1 (configuration not stated) |  | 4.38% |  |
| Cc1cccc(N2CCN(S(=O)(=O)c3ccc4[nH]c5c(c4c3)CCCCC5)CC2)c1C |  | -7.22% |  |
| COc1cc(OC)cc(C(=O)Nc2cc3nn(-c4ccccc4)nc3cc2Cl)c1 | inactive |  |  |
| Cc1ccc(C)c(N2CCN(C(=O)CCc3c(C)nc4c(c3C)c(=O)n(C)c(=O)n4C)CC2)c1 |  | -15.3% |  |
| COc1cc(NC(=O)c2nn(-c3ccc(C)cc3)c(=O)c3c2c2ccccc2n3C)cc(OC)c1OC |  | 2.39% |  |

| Structure (SMILES) | outcome | activity change, negative = inhibition | Potency |
| --- | --- | --- | --- |
| CC(=O)O[C@]1(C(C)=O)CC[C@@H]2[C@@H]3C[C@H](C)C4=CC(=O)CC[C@]4(C)[C@H]3CC[C@@]21C |  | 20% |  |
| CCc1ccccc1NC(=O)CCOc1ccccc1 | inactive |  |  |
| COc1ccc2c(C)c(CCC(=O)NCc3ccc(OC)c(OC)c3)c(=O)oc2c1 |  | -0.405% |  |
| CCOC(=O)N1CCN([N+]([O-])=NOc2ccc([N+](=O)[O-])cc2[N+](=O)[O-])CC1 | inactive |  |  |
| COc1ccccc1-c1cc2nc(C)c(CCC(=O)NC3CCCCC3)c(C)n2n1 |  | -9.62% |  |
| Cc1ccccc1-c1nc2cc(NC(=O)c3cccc(OCCC(C)C)c3)ccc2o1 |  | 1.04% |  |
| O=c1c(NCc2cccs2)nccn1-c1ccccc1 |  | 3.18% |  |
| CCCCOc1ccc(NC(=O)c2cc3c(n(-c4ccc(Cl)cc4)c2=O)CCCC3=O)cc1 |  | 0.925% |  |
| Cc1nn(Cc2ccc(F)cc2)c(C)c1NC(=O)c1cc(CC(C)C)on1 | inactive |  |  |
| Cc1ccc(C)c(CNC(=O)c2cc3ccccn3n2)c1 |  | -2.96% |  |
| CC(C)c1ccc(Cn2c(COc3ccccc3)nc3ccccc32)cc1 |  | -0.836% |  |
| O=C(c1ccc(C(F)(F)F)cc1)N1CCC(c2nc(-c3ccc(S(=O)(=O)N4CCCC4)cc3)no2)CC1 |  | 8.1% |  |
| CCOc1ccc(NC(=O)c2cc3c(=O)n(Cc4cccs4)ccc3nc2C)cc1 |  | 2.81% |  |
| Cc1ccc(C(=O)Nc2ccccc2F)cc1S(=O)(=O)N1CCOCC1 |  | -6.33% |  |
| CC(C)(C)c1[nH]cnc1C=c1[nH]c(=O)c(=Cc2ccccc2)[nH]c1=O |  | 0.182% [at 92.2 µM] |  |
| Cc1c(Cl)cccc1NC(=O)C1CCCN(c2ncnc3onc(C)c23)C1 (configuration not stated) |  | -1.22% |  |
| COc1ccc(-c2cc(C(F)(F)F)n3nc(-c4ccccc4)cc3n2)cc1OC | inactive |  |  |
| CCc1ccc(C=C2SC(=S)NC2=O)cc1 |  | -4.26% |  |
| O=C(Nc1ccc(OC(F)(F)F)cc1)c1cc2c(=O)n3ccccc3nc2s1 |  | 6.53% |  |
